From the OligoGym collection come the findings set out here.
Also: reference of the scale not given here.

One assay concerns the target ZNF100. Put plainly: pooled miR-30 sensor sort-seq; sequence = guide strand. Conditions: shRNA.
As to TTAGTGAGGGCTGAGGACCAGT, the sensor-assay potency score (higher = more potent) is -0.895.
The sequence TTTGTTATCATGTTCTTTGTGC had a sensor-assay potency score (higher = more potent) of 0.633.
Same read-out and setting: the same measure for TATTTGTACAATATTTCTCAAG: -1.35.
Still for that read-out and setting: for TAATTTGTTATCATGTTCTTTG the value was -0.537.
Still for that read-out and setting: the same measure for TTTGTAACTGTAAATTGTCATG: -1.22; for TTCAAAATAAGACTGCACCAGA: 0.0757.
TTTCCTATACAAACCCTGCTGA: the sensor-assay potency score (higher = more potent) is -0.0321.
On to TTCTCCAGTATAACTTACCTTA, for which the sensor-assay potency score (higher = more potent) is -0.393.
Still for that read-out and setting: for TTTCTAGTATGTCTTATCTTAT the value was -1.12.
Still for that read-out and setting: for TTAATTTGTTATCATGTTCTTT the value was -0.0243; for TTGAATTTGAAAATGTATGAAA, -0.873.

In the next assay the target is ZNF135. The assay is described as above. Particulars: shRNA.
Consider TAGAACTGACAGTTTGACTTTG, for which the sensor-assay potency score (higher = more potent) was -0.0496.
The same measure, in the same setting: the same measure for TCTCATTTCTGGAACACTCTGC: 0.253; for TTAAGCATTCGTGACATTCATA: -1.02.
Still for that read-out and setting: for TTTCTCATGTGTATGATTGGGT the value was 0.467; for TTAGAACTGACAGTTTGACTTT, -0.0207; for TTCTTCAGAGATGCCTTGCTTT, -0.404.
On to TAACATAGCACTAATGGGCGTT, for which the sensor-assay potency score (higher = more potent) amounted to 0.0821.
